PLCb3 inh: blocks human PLC-beta3 enzyme activity | Q01970 | Purified PLC-beta3, fluorogenic substrate, fluorescence | inhibition, % at 12.2 µM | 0.18% of 370,000 active | AID 720704; in the data active = inhibition above about 11%;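 note: 0% = median of compound wells on plate and 100% = full blocker control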
KLK7 zymogen act: activators of human kallikrein-7 zymogen | activation, % at 7 µM | purified proKLK7, EDANS-DABCYL substrate fluorescence; 100% is mature enzyme control, 0% vehicle | P49862 | 0.9% of 370,000 active;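 active = activation above the mean of all tested compounds plus 3 SD, computed per campaign excluding outliers beyond control limits, cut at about 13% in these data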
ADAM10 inh: inhibits human ADAM10. recombinant ADAM10, EDANS/DABCYL FRET peptide cleavage, 3 h. inhibition, % at 7 µM. 0.62% of 370,000 active;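 active = inhibition above a per-campaign cutoff equal to the mean of compounds falling between control-based bounds plus 3 SD, cut at about 20% in these data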;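 note: 0% = DMSO wells while the 100% control is not disclosed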
PLCg1 inh: blocks human PLC-gamma1 enzyme activity | AID 720700 | inhibition, % at 12.2 µM | purified PLC-gamma1, fluorogenic substrate, fluorescence | 0.84% of 370,000 active | P19174
ADAM17 inh: inhibits human ADAM17. P78536. recombinant ADAM17, EDANS/DABCYL FRET peptide cleavage. inhibition, % at 6.95 µM. 0.83% of 370,000 active. AID 720648;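 active = inhibition above the mean of compounds lying between control limits plus 3 SD, set per campaign, cut at about 8.5% in these data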;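 note: 0% = DMSO-only wells as the low control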
Target sequence (P78536 215-824 limits assumed): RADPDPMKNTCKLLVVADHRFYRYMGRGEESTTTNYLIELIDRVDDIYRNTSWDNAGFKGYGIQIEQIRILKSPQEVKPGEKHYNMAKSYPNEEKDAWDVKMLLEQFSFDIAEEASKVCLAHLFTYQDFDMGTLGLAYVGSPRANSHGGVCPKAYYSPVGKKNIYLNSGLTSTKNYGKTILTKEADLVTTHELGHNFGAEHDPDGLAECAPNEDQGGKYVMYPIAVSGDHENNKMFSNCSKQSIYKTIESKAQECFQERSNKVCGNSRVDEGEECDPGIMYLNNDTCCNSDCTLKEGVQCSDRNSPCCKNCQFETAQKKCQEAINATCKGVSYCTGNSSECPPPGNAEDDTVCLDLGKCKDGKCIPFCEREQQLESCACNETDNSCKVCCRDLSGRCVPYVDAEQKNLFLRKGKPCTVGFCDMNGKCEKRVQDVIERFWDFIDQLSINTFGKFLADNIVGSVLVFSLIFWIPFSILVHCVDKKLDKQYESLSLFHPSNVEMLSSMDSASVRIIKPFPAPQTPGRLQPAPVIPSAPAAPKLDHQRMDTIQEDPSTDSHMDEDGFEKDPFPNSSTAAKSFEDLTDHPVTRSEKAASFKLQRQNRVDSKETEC
PLCgamma1 ctr: PLC-gamma1 inhibition, counter-screen for PLC-beta3 hits; shares compounds with PLCg1 inh; purified PLC-gamma1, fluorogenic substrate, fluorescence; inhibition, % at 12.3 µM; 3.1% of 3,300 active; AID 743258
PLCb3 confirm: human PLC-beta3 inhibition, confirmation; shares compounds with PLCg1 inh; purified PLC-beta3, fluorogenic substrate fluorescence; inhibition, % at 12.3 µM; 1% of 3,300 active; AID 743261; in the data active = inhibition above about 11%
Numbers without * were called inactive. Most compounds without a hit are left out; they make up all but 2.9% or so of the library. Cut-off read from the data, not from the text of the source, unless noted: active = inhibition above about 9.5%; inactive = the rest.

O=C(Nc1ccccc1N1CCCCC1)c1ccc(-c2cccc(Cl)c2)o1 was read as PLCb3 inh 2, KLK7 zymogen act 0, ADAM10 inh 0, PLCg1 inh 13*, ADAM17 inh -2, PLCgamma1 ctr -117 and PLCb3 confirm -114.
`CCOc1ccc(N=c2oc3cc(O)ccc3cc2C(=O)NCC2CCCO2)cc1` (stereo not given) gave PLCb3 inh -222, KLK7 zymogen act 6, ADAM10 inh inactive, PLCg1 inh -153 and ADAM17 inh -280.
`FC(F)(F)c1ccccc1NC(=S)Nc1ccccc1` gave PLCb3 inh -5, KLK7 zymogen act 0, ADAM10 inh -3, PLCg1 inh 11*, ADAM17 inh -6, PLCgamma1 ctr -3 and PLCb3 confirm -2.
`COc1ccc(NC(=O)C2Cc3c(-c4ccccc4Oc4ccccc4)ccnc3O2)cc1OC` (stereo not given) gave PLCb3 inh -1, KLK7 zymogen act -1, ADAM10 inh 17, PLCg1 inh 0 and ADAM17 inh 3.
`CN(C)C(=O)CN1c2cccc3cccc(c23)S1(=O)=O` gave PLCb3 inh -294, KLK7 zymogen act 7, ADAM10 inh -207, PLCg1 inh -240 and ADAM17 inh -85.
Screening Cc1cc(C)c2sc(NC(=O)C3=COCCO3)nc2c1 returned PLCb3 inh -16, KLK7 zymogen act 0, ADAM10 inh 4, PLCg1 inh -4 and ADAM17 inh 6.
Screening COc1ccc(/C=N/NC(=O)c2c(C)nc3ccc(Cl)cn23)cc1OC returned PLCb3 inh -28, KLK7 zymogen act -1, ADAM10 inh -1, PLCg1 inh -15 and ADAM17 inh -8.
For CCOC(=O)CC[C@H]1CC[C@]2(CCCN(C(=O)C3CCCC3)C2)O1 the results were PLCb3 inh -4, KLK7 zymogen act 0, ADAM10 inh -13, PLCg1 inh 0 and ADAM17 inh -3.
CCOC(=O)c1csc(NC(=O)C2CCCN(S(=O)(=O)c3ccccc3)C2)n1 (stereo not given) was read as PLCb3 inh -1, KLK7 zymogen act 0, ADAM10 inh -6, PLCg1 inh -3 and ADAM17 inh -3.
Screening CNC[C@@H](Cc1ccccc1)NC[C@@H](CC1CCCCC1)NCCCc1ccccc1 returned PLCb3 inh 6, KLK7 zymogen act -1, ADAM10 inh -3, PLCg1 inh 13*, ADAM17 inh -4, PLCgamma1 ctr 1 and PLCb3 confirm 1.
`CCn1nc(C)c(CN2CCN(Cc3ccsc3)C(CCO)C2)c1C` (stereo not given) gave PLCb3 inh -3, KLK7 zymogen act 0, ADAM10 inh 4, PLCg1 inh 10*, ADAM17 inh 6, PLCgamma1 ctr 0 and PLCb3 confirm 1.
O=C(/C=C/c1ccc([N+](=O)[O-])cc1)NC1CC2CCC1C2 (stereo not given) was read as PLCb3 inh 10, KLK7 zymogen act 0, ADAM10 inh 1, PLCg1 inh 14*, ADAM17 inh 5, PLCgamma1 ctr 7 and PLCb3 confirm 5.
CN(C(=O)COC(=O)CNC(=O)c1ccccc1F)C1CCCCC1 was read as PLCb3 inh -5, KLK7 zymogen act 0, ADAM10 inh -5, PLCg1 inh -1 and ADAM17 inh 2.
For O=C(OCc1cn(Cc2ccc(C(F)(F)F)cc2)nn1)N1CCCC1 the results were PLCb3 inh 0, KLK7 zymogen act 0, ADAM10 inh 0, PLCg1 inh 0 and ADAM17 inh -4.
For N=c1sccn1CC(=O)NCCc1ccc(Cl)cc1 the results were PLCb3 inh 3, KLK7 zymogen act 1, ADAM10 inh 6, PLCg1 inh 10*, ADAM17 inh 3, PLCgamma1 ctr -8 and PLCb3 confirm -7.
`CCCCNC(=O)CSc1nc2ccccc2c(=O)n1CC1COc2ccccc2O1` (stereo not given) gave PLCb3 inh 7, KLK7 zymogen act 0, ADAM10 inh 17, PLCg1 inh 13*, ADAM17 inh 6, PLCgamma1 ctr 3 and PLCb3 confirm 2.
For Cc1ccc2c(CSc3nncn3C)cc(=O)oc2c1C the results were PLCb3 inh 5, KLK7 zymogen act 0, ADAM10 inh -2, PLCg1 inh 11*, ADAM17 inh 2, PLCgamma1 ctr -9 and PLCb3 confirm -1.
Screening O=C(CN1C(=O)CSc2ccc(C(F)(F)F)cc21)Nc1ccccc1 returned PLCb3 inh 2, KLK7 zymogen act 0, ADAM10 inh 12, PLCg1 inh 14*, ADAM17 inh -1, PLCgamma1 ctr 2 and PLCb3 confirm 3.
For COc1cc(NS(=O)(=O)c2ccc(NC(=S)NC(=O)COc3ccccc3OC)cc2)nc(OC)n1 the results were PLCb3 inh -4, KLK7 zymogen act 0, ADAM10 inh 5, PLCg1 inh 14*, ADAM17 inh 1, PLCgamma1 ctr -3 and PLCb3 confirm -7.
COc1ccc(NC(=O)CSc2nnc(-c3ccccc3)n2Cc2ccco2)c(OC)c1 was read as PLCb3 inh 11*, KLK7 zymogen act -1, ADAM10 inh 12, PLCg1 inh 5, ADAM17 inh 9, PLCgamma1 ctr 1 and PLCb3 confirm 1.
Screening Nc1nc(SCc2ccccc2[N+](=O)[O-])c2ncn(Cc3ccccc3)c2n1 returned PLCb3 inh 4, KLK7 zymogen act 1, ADAM10 inh 7, PLCg1 inh 4 and ADAM17 inh 5.
O=C(O)CCCN1C(=O)/C(=C/C=C/c2ccco2)SC1=S was read as PLCb3 inh -15, KLK7 zymogen act 1, ADAM10 inh -10, PLCg1 inh 23*, ADAM17 inh -5, PLCgamma1 ctr 18* and PLCb3 confirm -15.
For Cc1ccc(C(=O)NC(C)CCc2ccccc2)cc1[N+](=O)[O-] (stereo not given) the results were PLCb3 inh 3, KLK7 zymogen act -1, ADAM10 inh 7, PLCg1 inh 13*, ADAM17 inh 8, PLCgamma1 ctr -2 and PLCb3 confirm -2.
For CN(c1cccc(NC(=O)c2ccccc2N(C)S(C)(=O)=O)c1)S(C)(=O)=O the results were PLCb3 inh 2, KLK7 zymogen act 0, ADAM10 inh 1, PLCg1 inh 5 and ADAM17 inh 2.
`CCOC(=O)CNC(=O)C1(NC(=O)CNC(=O)OCc2ccccc2)CCCC1` gave PLCb3 inh 3, KLK7 zymogen act -1, ADAM10 inh 1, PLCg1 inh 10*, ADAM17 inh 7, PLCgamma1 ctr -6 and PLCb3 confirm -6.

Screens from PubChem.
